We go through 68 compounds from PubChem BioAssay AID504941 (Broad Institute, 2011).

Each structure is given as a SMILES string. Among all 1,200 compounds or so, about 170 (14%) were called active. Not all results are given here. Results with a measured potency or affinity are listed apart. Values without a mark were called inactive. No rule for the calls is given here.

The experiment is described as follows: twin-arginine translocation blockade, bacterial reporter – cherry-pick, set 2, plate reader, dose response (AID 504941). Particulars: E. coli Tat transport reporter; series mostly up to 38 µM; activity change, negative = inhibition: at the top concentration.
Turning to `CCCCCCc1ccc(N2C[C@H](Cc3ccccc3)[C@@H](CC(=O)NCc3ccc(OC)cc3)C2=O)cc1`, the “activity change, negative = inhibition” value was 29.2%. As to `CCCOc1cc(C)c(S(=O)(=O)N2CCN(C)CC2)cc1C`, the “activity change, negative = inhibition” value is -6.77%. Consider `COc1ccc(OC)c(S(=O)(=O)NCCc2ccccc2)c1`, for which the “activity change, negative = inhibition” value is -12.3%. As to `COc1ccc(S(=O)(=O)NCc2ccco2)c2ccccc12`, the “activity change, negative = inhibition” value was 9.03%.

`COC(=O)C1=CN(C(C)C)C=C(C(=O)OC)C1c1cccc(OC)c1`: the “activity change, negative = inhibition” value is 12.3%.

With `COc1ccc(N2C(=O)C3C4C=CC(C4)C3C2=O)nn1` (stereo not drawn), the “activity change, negative = inhibition” value was 2.9%. As to `CCNC(=O)c1ccc(NS(=O)(=O)c2ccccc2)cc1`, the “activity change, negative = inhibition” value was 20.1%.

On to `Cc1ccc(-c2cc(C(=O)OCC(=O)N(C)c3c(N)n(Cc4ccccc4)c(=O)[nH]c3=O)c3ccccc3n2)o1`, for which the “activity change, negative = inhibition” value was 26%. Under `N#CC1=C2SCC(O)(c3ccccc3)N2C(=O)CC1c1ccccc1F` (stereo not drawn) stands -1.97%; under `COc1cc(NC(=O)C2CC(=O)NC3=C2C(=O)CC(C)(C)C3)c(OC)cc1Cl` (stereo not drawn), 18.6%; under `Cn1c(C(=O)NCc2cccs2)cc2c(=O)n(C)c3ccccc3c21`, 8.97%. `COC(C(=O)Nc1ccnn1C1CCN(Cc2ccc(C)o2)CC1)c1ccccc1` (stereo not drawn): the “activity change, negative = inhibition” value was 1.14%. `O=C(c1n[nH]c2ccccc12)N1CCOCC1`: the “activity change, negative = inhibition” value is 2.16%. Consider `O=C(CSc1cccc[n+]1[O-])Nc1ccccc1C(F)(F)F`, for which the “activity change, negative = inhibition” value was 12.2%. With `C/C(Cn1nnc([N+](=O)[O-])n1)=N\NC(=O)c1ccc(O)cc1O`, the “activity change, negative = inhibition” value was 9.9%. Regarding `CC1CCCCN1S(=O)(=O)c1ccc(NC(=O)c2ccco2)cc1` (stereo not drawn), the “activity change, negative = inhibition” value is 2.51%. With `CCn1c(C)nc2cc(C(=O)N/N=C/c3ccc(OC)c(O)c3)ccc21`, the “activity change, negative = inhibition” value is -1.99%.

Turning to `COc1cccc(C2C(C(=O)OC(C)C)=C(C)Nc3ncnn32)c1` (stereo not drawn), the “activity change, negative = inhibition” value is 6.75%. With `CCN(CC)S(=O)(=O)c1ccc(=O)n(CC(=O)N2Cc3ccccc3CC2C(N)=O)c1` (stereo not drawn), the “activity change, negative = inhibition” value is -7.2%. `CC(Sc1nc2ccccc2c(=O)n1C)C(=O)NC1CCCCC1C` (stereo not drawn): the “activity change, negative = inhibition” value was -7.32%. Turning to `Cc1nn(Cc2ccccc2Cl)c(C)c1NC(=O)c1ccn(C)n1`, the “activity change, negative = inhibition” value is -0.679%. As for `Cn1c(=O)oc2cc(S(=O)(=O)NCCN3CCCCCC3)ccc21`, the “activity change, negative = inhibition” value is -0.08%. Under `CC(C)Sc1nc2c(c(=O)[nH]c(=O)n2C)n1CCc1ccccc1` stands -6.57%.

In the case of `CCOCCOc1nc2c(c(=O)n(C)c(=O)n2C)n1Cc1ccc(C)cc1`, the “activity change, negative = inhibition” value was 9.39%. As for `CCn1c(SCC(=O)Nc2ccc(OC)cc2)nc2c1c(=O)n(C)c(=O)n2C`, the “activity change, negative = inhibition” value was -3.88%. As for `CN(C)c1nc(NCc2ccccc2)nc(SCC(N)=O)n1`, the “activity change, negative = inhibition” value was -14.3%. Under `O=C(CN1CCN(c2ccccc2)CC1)N1N=CCC1c1ccccc1` (stereo not drawn) stands -3.44%; under `Cn1c(-c2ccccc2)cnc1N`, 7.04%. As for `Cc1nc2ccccc2c(=O)n1CCCO`, the “activity change, negative = inhibition” value was 16.5%.

Regarding `Cc1c(OCC(=O)NCCCN2CCOCC2)ccc2c1oc(=O)c1ccccc12`, the “activity change, negative = inhibition” value was 0.385%.

As to `CC(Sc1ccsc1[N+](=O)[O-])C(=O)N1CCN(c2ccccn2)CC1` (stereo not drawn), the “activity change, negative = inhibition” value was 8.43%. As to `N#Cc1ccccc1S(=O)(=O)N1CCN(CC(=O)Nc2ccnn2C2CCCC2)CC1`, the “activity change, negative = inhibition” value was 12.7%. Regarding `CCN(CC)C(=O)CSc1nc2ccccc2o1`, the “activity change, negative = inhibition” value was 8.86%. For the compound `COC(=O)c1ccc(C2CC(=O)Nc3cc(OC)c(OC)cc32)cc1` (stereo not drawn), the “activity change, negative = inhibition” value was 1.38%.

Take `Cc1ccc(S(=O)(=O)N2CCOCC2)cc1NC(=O)c1cc2ccccc2oc1=O`: the “activity change, negative = inhibition” value is 10.6%.

In the case of `Cc1ccc(NC(=O)/C(=C/c2cccc([N+](=O)[O-])c2)NC(=O)C2CCCCC2)c(C)c1`, the “activity change, negative = inhibition” value was 19.2%. `COc1ccc(CN2CSC(=S)N(Cc3ccccc3)C2)cc1`: the “activity change, negative = inhibition” value is 0.18%. As to `Nc1cc(N)nc(SCc2ccc(Cl)cc2)n1`, the “activity change, negative = inhibition” value was 2.74%. `O=C(CCCCCNC(=O)c1ccccc1)C[N+](=O)[O-]`: the “activity change, negative = inhibition” value is 9.54%.

On to `COCCCNc1nc2c(c(=O)[nH]c(=O)n2C)n1CC(O)COc1cccc(C)c1` (stereo not drawn), for which the “activity change, negative = inhibition” value was -25.7%. As for `COc1ccc(NC(=O)c2ccc(Oc3ncccn3)cc2)cc1`, the “activity change, negative = inhibition” value is 9.5%. Next, `Cn1c(N)c(C(=O)COC(=O)CCCN2C(=O)c3ccccc3C2=O)c(=O)n(C)c1=O`: 13.1%; `O=C(CN1CCN(c2ccccc2F)CC1)NC(=O)NCc1ccccc1`: 37.5%. Under `COc1ccc(-c2cc(C(F)(F)F)c3c(n2)sc2c(O)cc(=O)[nH]c23)c(OC)c1` stands 3.85%; under `Nc1ccccc1S(=O)(=O)NC1=NCCCCC1`, 7.97%; under `CC(C)(C)OC(=O)NCC(=O)N1CCC(C(=O)O)CC1`, 0.797%.

As for `O=C(NCc1ccccc1)c1nc[nH]c1C(=O)N1CCN(c2ccccc2)CC1`, the “activity change, negative = inhibition” value was -1.54%. With `CC1CCN(C(=O)c2[nH]cnc2C(=O)N[C@@H](C)C(=O)OC(C)(C)C)CC1`, the “activity change, negative = inhibition” value was -3.97%. Regarding `CC(=O)Nc1ccc(NS(=O)(=O)c2ccc3ccccc3c2)cc1`, the “activity change, negative = inhibition” value was 17.6%. Under `CCc1ccc(N2CC34C=CC(O3)C(C(=O)OC(C)C)C4C2=O)cc1` (stereo not drawn) stands 11.4%. In the case of `COc1ccc(N=Cc2nc(-c3ccccc3)oc2OC(=O)c2ccccc2)cc1`, the “activity change, negative = inhibition” value is -7.66%.

`COC(=O)c1c(NC(=O)C(=O)NCCCN2CCOCC2)sc2c1CCCC2`: the “activity change, negative = inhibition” value is 23.1%. Next, `Cc1nn2c(SCC(=O)c3cccs3)cc(C(C)(C)C)nc2c1-c1ccccc1`: 18.4%; `O=C(O)c1ccc(NS(=O)(=O)c2cc(C(=O)O)ccc2Br)cc1`: -5.5%; `CC(C)(C)c1ccc(C(=O)n2cnc3ccccc32)cc1`: -4.98%. `Cc1ccc(CNC(=O)C2CCCN2C(=O)Nc2ccccc2)cc1` (stereo not drawn): the “activity change, negative = inhibition” value is 6.34%. In the case of `O=C(O)C1CCCCN1S(=O)(=O)c1ccc(Cl)s1` (stereo not drawn), the “activity change, negative = inhibition” value is 3.43%. For the compound `Cc1ccc(-n2nnnc2-c2cnc3cc4c(cc3c2C)OCO4)cc1`, the “activity change, negative = inhibition” value was 5.42%. As to `Cc1ccc2nc(NNC(=O)c3ccc(S(=O)(=O)N4CCc5ccccc5C4)cc3)sc2c1`, the “activity change, negative = inhibition” value was 24.4%. Consider `O=C(CSc1nnc(-c2ccccc2)n1C1CCCCC1)N1CCCC1`, for which the “activity change, negative = inhibition” value is 14.9%. Regarding `Cc1ccnc(NS(=O)(=O)c2ccc(NS(=O)(=O)c3ccccc3)cc2)n1`, the “activity change, negative = inhibition” value is -7.87%. With `O=C(CN(Cc1ccco1)C(=O)c1ccccc1F)Nc1ccccc1C(F)(F)F`, the “activity change, negative = inhibition” value was -17.7%.

For `CCc1cccc2c1NC(=O)C2(O)N1CCCC(C)C1` (stereo not drawn), the “activity change, negative = inhibition” value is -0.33%. Next, `COc1cccc(C(=O)Nc2cc([N+](=O)[O-])ccc2N2CCN(C)CC2)c1`: -5.03%; `Cc1cccc(NC(=O)CN(c2ccc(F)cc2)S(C)(=O)=O)c1`: 19.3%; `CS(=O)(=O)N(CC(=O)NC1CCCC1)c1cccc(F)c1`: -8.84%.

As to `COC(CN(C)C(=O)C1CCCN(S(=O)(=O)c2ccc3c(c2)oc(=O)n3C)C1)OC` (stereo not drawn), the “activity change, negative = inhibition” value is 6.34%. `CCOC(=O)c1c(NC(NC(C)=O)C(Cl)(Cl)Cl)sc(C(C)=O)c1C` (stereo not drawn): the “activity change, negative = inhibition” value is -6.84%.
